Values without a mark were called inactive. Calls come from the whole dose curve; as a rule, active = well fitted curve in the direction sought with a large enough effect; inconclusive = small, poorly fitted or top-dose-only effect, or another doubt; inactive = no such curve, though single readings can be large or run the other way.
Each compound was assayed against Hexokinase-4 (Homo sapiens) + Glucokinase regulatory protein (Homo sapiens) (UniProt P35557+Q14397) (assay: qHTS assay for inhibitors of recombinant human GCK-GKRP interaction: HTRF assay (AID 743207;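 note: 0% = DMSO with GCK present and -100% = DMSO wells lacking GCK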)). Conditions: recombinant GCK-GKRP HTRF binding, 60 min, with sorbitol-6-phosphate; series mostly up to 57.5 µM; activity change, negative = inhibition: at the top concentration.
Hexokinase-4 (Homo sapiens) + Glucokinase regulatory protein (Homo sapiens), sequence (P35557 whole entry, looked up): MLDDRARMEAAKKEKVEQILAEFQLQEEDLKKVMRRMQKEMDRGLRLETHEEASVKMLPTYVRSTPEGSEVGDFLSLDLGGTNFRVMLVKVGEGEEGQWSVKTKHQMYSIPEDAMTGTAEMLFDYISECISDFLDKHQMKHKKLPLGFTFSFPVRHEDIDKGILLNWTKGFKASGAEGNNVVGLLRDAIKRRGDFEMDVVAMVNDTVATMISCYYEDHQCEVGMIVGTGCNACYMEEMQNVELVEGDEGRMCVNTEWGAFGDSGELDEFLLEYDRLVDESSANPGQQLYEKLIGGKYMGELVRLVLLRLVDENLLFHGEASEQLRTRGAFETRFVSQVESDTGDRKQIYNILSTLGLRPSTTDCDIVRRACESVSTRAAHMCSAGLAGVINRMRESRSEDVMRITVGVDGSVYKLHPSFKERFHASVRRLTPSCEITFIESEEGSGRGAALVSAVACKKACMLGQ
Hexokinase-4 (Homo sapiens) + Glucokinase regulatory protein (Homo sapiens), sequence (Q14397 whole entry, looked up): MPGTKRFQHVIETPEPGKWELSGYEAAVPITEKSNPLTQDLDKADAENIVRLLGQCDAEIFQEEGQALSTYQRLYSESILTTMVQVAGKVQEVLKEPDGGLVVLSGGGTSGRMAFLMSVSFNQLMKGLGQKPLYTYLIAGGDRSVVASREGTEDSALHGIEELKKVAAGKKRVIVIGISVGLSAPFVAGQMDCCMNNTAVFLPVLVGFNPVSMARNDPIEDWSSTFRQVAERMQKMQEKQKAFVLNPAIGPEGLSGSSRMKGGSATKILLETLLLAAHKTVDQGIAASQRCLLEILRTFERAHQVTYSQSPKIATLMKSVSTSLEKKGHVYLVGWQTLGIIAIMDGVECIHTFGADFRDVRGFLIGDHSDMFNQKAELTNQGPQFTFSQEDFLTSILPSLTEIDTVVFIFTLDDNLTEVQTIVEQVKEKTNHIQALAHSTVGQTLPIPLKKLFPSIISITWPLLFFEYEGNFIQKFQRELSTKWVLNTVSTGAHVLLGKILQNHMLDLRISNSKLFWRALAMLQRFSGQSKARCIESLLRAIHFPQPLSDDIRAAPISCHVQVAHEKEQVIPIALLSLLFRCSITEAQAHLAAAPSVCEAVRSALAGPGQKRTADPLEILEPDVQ
Description: Glucokinase (GCK) is a glucose sensor in hepatocytes and pancreatic beta-cells. Hepatic GCK is regulated by glucokinase regulatory protein (GKRP), which is predominantly localized to the liver. GKRP binds to GCK inhibiting its activity in the fasting state while in the presence of glucose the GKRP is displaced. There is an additional layer of regulation by fructose 1-phosphate and fructose 6-phosphate, which inhibit and enhance the GCK-GKRP interaction, respectively. GCK plays a role in glucose homeostasis and there is an interest in the development of strategies to activate GCK to lower blood glucose levels in type 2 diabetes. To date the majority of effort has focused on direct activation of GCK and the assays developed herein look to activate GCK by inhibiting its binding to GKRP. A compound that inhibits the interaction of GCK with GKRP could be important for the treatment of diabetes and can also be used as a tool compound to further elucidate GCK-GKRP biology. To that end, we have developed an HTS biochemical assay using HTRF technology for to interrogate the GCK-GKRP interaction. This assay was screened against a small compound library to look for modulators of activity.
3 uL of 5 nM GST-GCK and 5 nM FLAG-GKRP proteins with 2 uM S6P (columns 1-2, 4-48; Millipore, Billerica, MA) are dispensed into Greiner, white solid-bottom 1536-well assay plates; columns 3 receive buffer without GCK as a control for maximum inhibition. Buffer contains 2 mM MgCl2, 25 mM KCl, 25 mM Hepes, 1 mM DTT, 0.1% Tween 20 and 0.025% BSA and the pH was adjusted to 7.1. Compounds (23 nL) are then transferred via Kalypsys pin tool equipped with 1536-pin array (10 nL slotted pins, V&P Scientific, San Diego, CA). The library compounds are in columns 5-48 and columns 1-4 serve as controls with DMSO in columns 1 and 3 and 26 mM 1:1.5 fold serial of gluckokinase activator (GKA-EMD) in column 2 and 26 mM of the glucokinase activator (GKA-EMD) in column 4. Following addition of compound, 1 uL of detection antibodies (anti-Flag XL 665 and anti-GST K in reconstitution buffer from Cisbio, Bedford, MA; 0.7 ng/well and 0.0945 ng/well, respectively) is added, and the mixture is allowed to equilibrate for 60 minutes at room temperature. Data are normalized to DMSO-treated control columns with (maximum signal) and without (minimum signal) enzyme. Plates were read on an Envision plate reader (PerkinElmer, Shelton, CT, USA) with excitation at 320 nm and dual-wavelength detection at the Fret donor wavelength (615 nm) and the FRET acceptor wavelength (665 nm).
With CCn1c(=O)[nH]c2cc(Cl)c(Cl)cc21 the “activity change, negative = inhibition” value was -13.9%.
For Cc1ccc([N+](=O)[O-])cc1S(=O)(=O)N(C)C, the “activity change, negative = inhibition” value was -10.6%.
For CC(=O)[C@H]1CCC2C3CC=C4C[C@@H](OS(=O)(=O)O)CC[C@]4(C)C3CC[C@@]21C (stereo not given in full), the “activity change, negative = inhibition” value was -6.87%.
CN(C)S(=O)(=O)c1ccc2c(c1)/C(=C/c1cc3c([nH]1)CCCC3)C(=O)N2 was tested, and the “activity change, negative = inhibition” value was 1%.
In the case of CCC1(O)CC2CN(CCc3c([nH]c4ccccc34)[C@@](C(=O)OC)(c3cc4c(cc3OC)N(C)C3[C@]45CCN4CC=C[C@@](CC)([C@@H](OC(C)=O)[C@]3(O)C(=O)OC)[C@H]45)C2)C1 (stereo not given in full), the “activity change, negative = inhibition” value is reported as 16.6%.
CC[C@@H]1Cc2cc(O)ccc2C2=C1c1ccc(O)cc1C[C@H]2CC was tested, and the “activity change, negative = inhibition” value was -18.9%.
For C=C1C[C@@]23CC[C@H]4[C@@](C)(CCC[C@@]4(C)C(=O)OC4OC(CO)C(O)C(O)C4O)[C@@H]2CC[C@]1(OC1OC(CO)C(O)C(O)C1OC1OC(CO)C(O)C(O)C1O)C3 (stereo not given in full), the “activity change, negative = inhibition” value was 1.73%.
For CO/N=C(\C(=O)N[C@@H]1C(=O)N2C(C(=O)O)=C(CSc3nc(=O)c(O)nn3C)CSC12)c1csc(N)n1 (stereo not given in full), the “activity change, negative = inhibition” value was -3.97%.
With NCC(O)c1ccc(O)c(O)c1 (stereo not given) the “activity change, negative = inhibition” value was -13.9%.
O=C(O)CCC(=O)N1CCCC1C(=O)O (stereo not given) was tested, and the “activity change, negative = inhibition” value was 7.68%.
COc1cc(/C=C(\C#N)C(=O)c2ccc(O)c(O)c2)cc(I)c1O was tested, and the “activity change, negative = inhibition” value was -7.21%.
O=C(O)c1cc2cc(F)ccc2[nH]1 was tested, and the “activity change, negative = inhibition” value was 0.909%.
In the case of CN(C)C(=O)/N=N/C(=O)N(C)C, the “activity change, negative = inhibition” value is reported as -2.34%.
NOCC(=O)O was tested, and the “activity change, negative = inhibition” value was 5.69%.
For Nc1ncnc2c1nc(Sc1ccc(Cl)cc1)n2[C@H]1OC2COP(=O)(O)O[C@@H]2C1O (stereo not given in full), the “activity change, negative = inhibition” value was -3.97%.
For Oc1cc(O)c2c(c1)O[C@H](c1ccc(O)c(O)c1)[C@@H](O)C2, the “activity change, negative = inhibition” value was -1.74%.
For C=CC[C@H](N)C(=O)O, the “activity change, negative = inhibition” value was 9.12%.
CC(C)Cn1c(=O)n(C)c(=O)c2[nH]cnc21 was tested, and the “activity change, negative = inhibition” value was -1.77%.
Nc1ncnc2c1c(-c1ccc(Oc3ccccc3)cc1)cn2C1CCCC1 was tested, and the “activity change, negative = inhibition” value was -7.05%.
With NC1(C(=O)O)CCCCC1 the “activity change, negative = inhibition” value was -21.9%.
In the case of CC(N)(Cc1ccc(O)cc1)C(=O)O (stereo not given), the “activity change, negative = inhibition” value is reported as -25%.
In the case of CCCC[C@@]1(C2CCCC2)Cc2cc(OCC(=O)O)c(Cl)c(Cl)c2C1=O, the “activity change, negative = inhibition” value is reported as 6.15%.
CC(C)[C@@H]1CC[C@@H](C)C[C@@H]1P(=O)(c1ccccc1)c1ccccc1 was tested, and the “activity change, negative = inhibition” value was 19.1%.
In the case of NC(C(=O)N[C@@H]1C(=O)N2C(C(=O)O)=C(Cl)CS[C@H]12)c1ccccc1 (stereo not given in full), the “activity change, negative = inhibition” value is reported as -13.5%.
In the case of CCCCCCCCCCC(C)(C)C(=O)Nc1c(OC)cc(OC)cc1OC, the “activity change, negative = inhibition” value is reported as 0.279%.
COc1ccccc1N1CCN(CCCCN2C(=O)c3ccccc3C2=O)CC1 was tested, and the “activity change, negative = inhibition” value was -5.5%.
In the case of CC1C(=O)N(C)C(=O)c2nc[nH]c21 (stereo not given), the “activity change, negative = inhibition” value is reported as 1.46%.
In the case of CCCn1c(=O)c2c(ncn2C)n(CCC)c1=O, the “activity change, negative = inhibition” value is reported as 3.06%.
With NCCNS(=O)(=O)c1cccc2c(Cl)cccc12 the “activity change, negative = inhibition” value was -3.23%.
N#Cc1cc([N+](=O)[O-])c2sc(C(N)=O)[n+]([O-])c2c1 was tested, and the “activity change, negative = inhibition” value was -3.94%.
With CCOC(=O)C12CC1/C(=N/O)c1ccccc1O2 (stereo not given) the “activity change, negative = inhibition” value was 11.2%.
For N#Cc1cc2nc(O)c(O)nc2cc1[N+](=O)[O-], the “activity change, negative = inhibition” value was -10.7%.
Nc1ccc2c3c(cccc13)C(=O)NC2=O was tested, and the “activity change, negative = inhibition” value was 0.445%.
In the case of CCCCCCCCCCCCCCC[C@H](O)[C@H](N)CO, the “activity change, negative = inhibition” value is reported as 11.6%.
With C[C@](Cc1ccc(O)c(O)c1)(NN)C(=O)O the “activity change, negative = inhibition” value was -8%.
In the case of N[C@H]1CONC1=O, the “activity change, negative = inhibition” value is reported as 1.2%.
With C#CCn1c(=O)c2c(ncn2C)n(C)c1=O the “activity change, negative = inhibition” value was -5.74%.
CN1Cc2sccc2C(c2ccc(O)c(O)c2)C1 (stereo not given) was tested, and the “activity change, negative = inhibition” value was 0.968%.
In the case of CC(N)=NCCCC[C@@H](N)C(=O)O, the “activity change, negative = inhibition” value is reported as -9.69%.
With CCCc1c(-c2ccc(O)cc2)nn(-c2ccc(O)cc2)c1-c1ccc(O)cc1 the “activity change, negative = inhibition” value was 7.44%.

Source: PubChem BioAssay (NCATS)
